# PubChem BioAssay
# Measured potencies and affinities stand elsewhere. Calls of active or inactive are those of the source. The rule behind the calls is not given here.
# Test: A549 cell cytotoxicity, dose response, cytotoxicity control, plate reader, cherry-pick, antagonist series (AID 743412)
# Conditions: series mostly up to 26 µM
row,Structure (SMILES),outcome
1,CN(C)c1ccc(C(=O)Nc2nc3c(s2)CCCC3)cc1,inactive
2,COc1ccc2sc(NC(=O)c3ccco3)nc2c1,inactive
3,O=c1c2c(nc3cc(-c4ccc(F)cc4)[nH]n13)CCCC2,inactive
4,C=CCN1CCN(C(=O)CCCc2ccccc2)CC1,inactive
5,O=C(NCCc1ccccc1)c1ccc2c(c1)OCCO2,inactive
6,O=C(Nc1ccccc1)c1cn2ccccc2n1,inactive
7,c1ccc(-n2nnnc2Sc2ncnc3sc4c(c23)CCCC4)cc1,inactive
8,CC1CCCN(c2ncnc3c2cnn3-c2ccccc2)C1 (configuration not stated),inactive
9,COc1ccc(-c2cc(C)nc3c(-c4ccccc4)cnn23)cc1,inactive
10,COc1ccc(-c2[nH]ncc2-c2ccc3c(c2)OCCO3)c(O)c1,inactive
11,CC(C)(C)n1ncc2c(=O)n(CC(=O)OCc3ccccc3)cnc21,inactive
12,CCc1ccn2cc(-c3cc(-c4ccccc4)no3)nc2c1,inactive
13,CC(C)Nc1ncnc2c1cnn2-c1ccc(Cl)cc1,inactive
14,COc1ccc(NC(=O)Nc2cccc([N+](=O)[O-])c2)cc1Cl,inactive
15,Cc1ccc(-c2cc(C(=O)N(C)Cc3cnn(C)c3C)c3cc(Br)ccc3n2)cc1,inactive
16,CCCOc1ccc2cc(-c3ccccn3)c(=O)oc2c1,inactive
17,COC(=O)c1ccc2nc(NC(=O)C(C)(C)C)sc2c1,inactive
18,COc1cccc(-c2cc(C(=O)Nc3cccc(O)c3)no2)c1,inactive
19,O=C(CN1C(=O)c2ccccc2S1(=O)=O)Nc1ncc(Cl)cc1Cl,inactive
20,CCC(=O)Nc1cc2nn(-c3ccc(OC)cc3)nc2cc1C,inactive

row,Structure (SMILES),outcome
1,C[C@H](CO)N1C[C@H](C)[C@H](CN(C)C(=O)Cc2ccccc2)OCCCC[C@H](C)Oc2ccc(NC(=O)Nc3ccc(C(F)(F)F)cc3)cc2C1=O,inactive
2,c1ccc(COc2ccc(OCCCN3CCCC3)cc2)cc1,inactive
3,COCCn1c(C)cc(C(=O)CSc2nc3ccccc3s2)c1C,inactive
4,CCOC(=O)c1sc(NC(=O)Nc2ccccc2F)nc1C,inactive
5,O=C(Nc1nc2ccccc2s1)c1ccc2sc([C@H]3C[C@H](O)[C@@H](CO)O3)nc2c1,inactive
6,COc1cccc(-c2cc(C(=O)N3CCCCCC3)no2)c1,inactive
7,COc1ccc(CC(=O)Nc2cccc(-c3nnc(-c4cccc(C)c4)o3)c2)cc1OC,inactive
8,COc1cc(NC(=O)c2cccc3c(-c4cccnc4)coc23)cc(OC)c1OC,inactive
9,COc1ccc(-n2ncc3c(N4CCC(C)CC4)ncnc32)cc1,inactive
10,Cc1ccc(-c2nc(-c3ccccn3)no2)cc1[N+](=O)[O-],inactive
11,Cc1ccc(-n2ncc3c(N4CCN(c5ccccc5)CC4)ncnc32)c(C)c1,inactive
12,COc1ccc(-c2csc(NC(=O)c3ccc(OCC(=O)N4CCOCC4)c(OC)c3)n2)cc1,inactive
13,Cc1ccc(-c2nc(-c3ccncc3)no2)cc1C,inactive
14,Cc1ccc2nc(-c3ccc(NC(=O)c4cccnc4)cc3)oc2c1,inactive
15,O=C(Cn1ncc(Cl)c(Cl)c1=O)c1ccc2c(c1)OCCO2,inactive
16,Cc1ccc(-c2cc(C(=O)N3CCOCC3)no2)cc1,inactive
17,O=C(O)c1ccc(N/N=C/c2ccc(OC(=O)c3cccc(Cl)c3)cc2)cc1,inactive
18,Cc1ccc(-c2cnn3c(N4CCOCC4)cc(C)nc23)cc1,inactive
19,Cc1ccc(-c2nnc(Nc3ccccc3)o2)cc1,inactive

# Test: toxicity toward HepG2 liver cells – cell-based, plate reader, cherry-pick, antagonist series, cytotoxicity control, dose response (AID 743416)
# Conditions: series mostly up to 26 µM
row,Structure (SMILES),outcome
1,COc1ccc(-c2cc(C)nc3c(-c4ccccc4)cnn23)cc1,inactive
2,CC(C)(C)n1ncc2c(=O)n(CC(=O)OCc3ccccc3)cnc21,inactive
3,CC(C)Nc1ncnc2c1cnn2-c1ccc(Cl)cc1,inactive
4,COc1cccc(-c2cc(C(=O)N3CCCCCC3)no2)c1,inactive
5,Cc1ccc(-c2nc(-c3ccccn3)no2)cc1[N+](=O)[O-],inactive
6,Cc1ccc2nc(-c3ccc(NC(=O)c4cccnc4)cc3)oc2c1,inactive
7,Cc1ccc(-c2cc(C(=O)N3CCOCC3)no2)cc1,inactive
8,O=C(O)c1ccc(N/N=C/c2ccc(OC(=O)c3cccc(Cl)c3)cc2)cc1,inactive
